# Results filed as inconclusive are left out. Entries that show only a call come without a potency. The source made the active and inactive calls. Calls come from the whole dose curve; as a rule, active = well fitted inhibition curve with a large enough effect; inconclusive = small, poorly fitted or top-dose-only effect; inactive = flat fitted curve, though single readings scatter.
# Biological target: Calcium and integrin-binding protein 1 (Homo sapiens) (UniProt Q99828)
# Assay: Primary qHTS for Identification of Calcium Integrin Binding Protein 1 (CIB1) Competitor (AID 1508620);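 note: GST tagged CIB1 binding a fluorescein labelled alphaIIb integrin peptide tracer; top concentration of the series differs between compounds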
# Conditions: CIB1-GST / FITC-alphaIIb peptide fluorescence polarization; series mostly up to 57.7 µM
# Procedure, shortened: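 Fluorescence polarization competition: CIB1-GST (1 uM final) preincubated with compound 15 min at room temperature, then FITC-labeled alphaIIb peptide (100 nM final) added for another 15 min. Polarization read at Ex 480/Em 540.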
# Calcium and integrin-binding protein 1 (Homo sapiens), sequence (Q99828 whole entry, looked up): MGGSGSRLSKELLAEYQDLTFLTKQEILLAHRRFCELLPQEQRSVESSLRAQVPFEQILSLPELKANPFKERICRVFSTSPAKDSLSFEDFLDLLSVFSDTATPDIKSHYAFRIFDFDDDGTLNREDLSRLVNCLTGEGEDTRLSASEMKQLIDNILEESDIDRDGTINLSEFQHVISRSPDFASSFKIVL
row,SMILES,Potency
1,CN(C)N=Nc1nc[nH]c1C(N)=O,inactive
2,CCCCCCCCCCCCCC(=O)N[C@H](CO)[C@H](O)c1ccc([N+](=O)[O-])cc1,inactive
3,CC(C)(O)CC(=O)NCCn1ccc2ncnc(Nc3ccc(Oc4cccc(C(F)(F)F)c4)c(Cl)c3)c21,inactive

# Source: PubChem BioAssay (NCATS)
